Tests used:
Test in all cases: log2 ratio of Biotin-Ahx-Ub-VS probe labelling (fragment/DMSO); higher = less target engagement (more negative = stronger competition), active = hit call of the paper (q ≤ 0.05, log2 ratio ≤ -1)
Settings in all cases: compound concentration: 200 uM; treatment time: 3 h
[1] = target: UniProt O00507
In short: (§1)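 In triplicate, 495 µg of HEK293T lysate per sample was incubated with fragment at 200 µM or vehicle for 3 h. Biotin-Ahx-Ub-VS was then added to 0.5 µM final for 1 h, and labelled DUBs were captured with NeutrAvidin, digested with LysC and trypsin, and measured by diaPASEF LC-MS/MS. Data are average log2 fragment/vehicle ratios by unpaired t-test from global-median-normalised Spectronaut label-free quantities, restricted to proteins with ≥2 unique peptides.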

[2] = target: UniProt P51784
In short: as §1

[3] = target: T1, UniProt Q5T2D3
T1 sequence (whole entry): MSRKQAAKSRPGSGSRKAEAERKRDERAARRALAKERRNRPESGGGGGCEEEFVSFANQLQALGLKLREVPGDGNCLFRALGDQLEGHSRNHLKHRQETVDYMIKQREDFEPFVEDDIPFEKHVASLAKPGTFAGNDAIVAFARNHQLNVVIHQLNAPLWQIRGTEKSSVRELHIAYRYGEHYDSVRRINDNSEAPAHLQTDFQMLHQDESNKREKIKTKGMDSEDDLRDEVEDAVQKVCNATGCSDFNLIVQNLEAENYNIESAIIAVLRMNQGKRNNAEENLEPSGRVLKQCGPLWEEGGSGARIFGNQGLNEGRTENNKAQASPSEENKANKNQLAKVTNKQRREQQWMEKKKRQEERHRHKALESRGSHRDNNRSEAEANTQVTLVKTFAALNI
In short: as §1

[4] = target: T2, UniProt Q8TE49
T2 sequence (whole entry): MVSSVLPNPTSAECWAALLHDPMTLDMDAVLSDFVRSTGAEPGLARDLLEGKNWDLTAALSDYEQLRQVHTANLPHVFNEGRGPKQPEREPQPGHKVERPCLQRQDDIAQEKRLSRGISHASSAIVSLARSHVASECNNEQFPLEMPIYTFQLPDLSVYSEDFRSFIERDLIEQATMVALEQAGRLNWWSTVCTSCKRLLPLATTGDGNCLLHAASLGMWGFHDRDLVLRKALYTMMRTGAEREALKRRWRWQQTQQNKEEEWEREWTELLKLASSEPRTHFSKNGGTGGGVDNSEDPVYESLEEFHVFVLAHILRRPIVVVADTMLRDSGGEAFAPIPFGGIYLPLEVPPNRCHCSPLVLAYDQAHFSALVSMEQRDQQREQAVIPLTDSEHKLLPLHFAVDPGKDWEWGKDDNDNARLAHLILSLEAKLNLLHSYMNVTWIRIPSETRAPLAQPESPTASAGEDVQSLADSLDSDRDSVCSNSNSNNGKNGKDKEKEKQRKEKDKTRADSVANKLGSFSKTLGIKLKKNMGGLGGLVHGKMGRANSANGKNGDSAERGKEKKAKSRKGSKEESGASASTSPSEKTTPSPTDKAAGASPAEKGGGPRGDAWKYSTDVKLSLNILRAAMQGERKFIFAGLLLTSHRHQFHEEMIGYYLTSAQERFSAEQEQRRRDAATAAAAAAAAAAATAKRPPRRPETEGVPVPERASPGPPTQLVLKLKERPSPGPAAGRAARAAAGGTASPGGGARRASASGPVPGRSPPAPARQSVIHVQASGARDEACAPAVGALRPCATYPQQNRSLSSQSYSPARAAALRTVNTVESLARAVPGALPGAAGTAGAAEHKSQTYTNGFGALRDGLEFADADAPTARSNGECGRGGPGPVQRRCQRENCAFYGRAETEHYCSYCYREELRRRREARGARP
In short: as §1

[5] = target: T3, UniProt Q9P2H5
T3 sequence (whole entry): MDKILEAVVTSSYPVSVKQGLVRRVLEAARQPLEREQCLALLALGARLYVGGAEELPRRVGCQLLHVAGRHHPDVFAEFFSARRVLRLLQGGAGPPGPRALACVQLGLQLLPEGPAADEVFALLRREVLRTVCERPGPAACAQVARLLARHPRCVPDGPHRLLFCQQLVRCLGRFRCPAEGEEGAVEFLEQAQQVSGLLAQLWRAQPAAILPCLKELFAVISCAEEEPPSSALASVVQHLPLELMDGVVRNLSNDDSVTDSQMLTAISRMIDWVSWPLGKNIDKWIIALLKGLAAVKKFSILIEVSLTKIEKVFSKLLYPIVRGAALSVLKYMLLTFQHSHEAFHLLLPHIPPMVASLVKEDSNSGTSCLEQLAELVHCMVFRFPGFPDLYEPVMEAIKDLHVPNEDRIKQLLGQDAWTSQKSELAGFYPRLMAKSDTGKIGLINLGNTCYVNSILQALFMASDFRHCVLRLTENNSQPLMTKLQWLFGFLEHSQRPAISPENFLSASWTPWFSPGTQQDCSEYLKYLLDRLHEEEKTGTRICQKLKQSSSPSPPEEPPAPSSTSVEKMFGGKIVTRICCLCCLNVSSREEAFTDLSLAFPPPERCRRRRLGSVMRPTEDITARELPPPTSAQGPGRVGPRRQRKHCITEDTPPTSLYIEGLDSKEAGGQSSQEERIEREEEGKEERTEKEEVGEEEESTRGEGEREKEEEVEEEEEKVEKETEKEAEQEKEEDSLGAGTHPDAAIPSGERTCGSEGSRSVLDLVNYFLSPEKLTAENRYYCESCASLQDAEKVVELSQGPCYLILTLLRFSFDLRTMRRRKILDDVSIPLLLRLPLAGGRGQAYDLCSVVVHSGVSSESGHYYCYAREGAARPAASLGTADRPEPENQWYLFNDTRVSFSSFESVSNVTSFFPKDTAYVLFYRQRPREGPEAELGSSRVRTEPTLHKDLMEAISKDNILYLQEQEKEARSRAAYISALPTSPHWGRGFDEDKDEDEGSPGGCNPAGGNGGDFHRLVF
In short: as §1

[6] = target: T4, UniProt Q9UGI0
T4 sequence (whole entry): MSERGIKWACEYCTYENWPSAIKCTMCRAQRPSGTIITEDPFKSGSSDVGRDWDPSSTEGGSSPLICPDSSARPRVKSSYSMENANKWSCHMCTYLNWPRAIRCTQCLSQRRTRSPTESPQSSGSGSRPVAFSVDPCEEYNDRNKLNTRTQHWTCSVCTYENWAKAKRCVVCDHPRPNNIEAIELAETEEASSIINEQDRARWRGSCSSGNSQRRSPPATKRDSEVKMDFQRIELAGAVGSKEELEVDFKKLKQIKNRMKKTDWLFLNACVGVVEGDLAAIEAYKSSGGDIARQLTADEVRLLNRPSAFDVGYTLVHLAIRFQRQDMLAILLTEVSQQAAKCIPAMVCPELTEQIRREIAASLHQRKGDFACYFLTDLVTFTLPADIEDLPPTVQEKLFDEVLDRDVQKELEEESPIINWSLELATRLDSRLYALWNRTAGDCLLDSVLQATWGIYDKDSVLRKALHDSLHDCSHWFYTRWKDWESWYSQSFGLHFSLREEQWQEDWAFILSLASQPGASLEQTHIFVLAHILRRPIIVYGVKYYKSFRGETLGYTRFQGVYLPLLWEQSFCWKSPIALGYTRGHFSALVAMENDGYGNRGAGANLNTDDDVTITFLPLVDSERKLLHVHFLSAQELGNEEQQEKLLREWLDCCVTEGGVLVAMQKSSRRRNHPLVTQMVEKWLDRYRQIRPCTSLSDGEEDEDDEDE
In short: as §1

[7] = target: T5, YOD1 (UniProt Q5VVQ6)
T5 sequence (whole entry): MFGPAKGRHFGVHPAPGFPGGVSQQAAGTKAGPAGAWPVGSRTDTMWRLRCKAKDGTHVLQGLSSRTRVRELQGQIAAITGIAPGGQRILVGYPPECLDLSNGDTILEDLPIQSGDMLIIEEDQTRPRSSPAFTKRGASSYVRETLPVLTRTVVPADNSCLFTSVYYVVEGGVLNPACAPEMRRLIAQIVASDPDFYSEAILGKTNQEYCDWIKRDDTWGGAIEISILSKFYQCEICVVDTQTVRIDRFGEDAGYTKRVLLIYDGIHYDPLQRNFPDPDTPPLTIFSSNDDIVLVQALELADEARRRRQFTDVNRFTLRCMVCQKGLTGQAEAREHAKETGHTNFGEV
In short: as §1

Measured: log2 ratio of Biotin-Ahx-Ub-VS probe labelling

Sequence of UniProt P51784 (P51784 whole entry): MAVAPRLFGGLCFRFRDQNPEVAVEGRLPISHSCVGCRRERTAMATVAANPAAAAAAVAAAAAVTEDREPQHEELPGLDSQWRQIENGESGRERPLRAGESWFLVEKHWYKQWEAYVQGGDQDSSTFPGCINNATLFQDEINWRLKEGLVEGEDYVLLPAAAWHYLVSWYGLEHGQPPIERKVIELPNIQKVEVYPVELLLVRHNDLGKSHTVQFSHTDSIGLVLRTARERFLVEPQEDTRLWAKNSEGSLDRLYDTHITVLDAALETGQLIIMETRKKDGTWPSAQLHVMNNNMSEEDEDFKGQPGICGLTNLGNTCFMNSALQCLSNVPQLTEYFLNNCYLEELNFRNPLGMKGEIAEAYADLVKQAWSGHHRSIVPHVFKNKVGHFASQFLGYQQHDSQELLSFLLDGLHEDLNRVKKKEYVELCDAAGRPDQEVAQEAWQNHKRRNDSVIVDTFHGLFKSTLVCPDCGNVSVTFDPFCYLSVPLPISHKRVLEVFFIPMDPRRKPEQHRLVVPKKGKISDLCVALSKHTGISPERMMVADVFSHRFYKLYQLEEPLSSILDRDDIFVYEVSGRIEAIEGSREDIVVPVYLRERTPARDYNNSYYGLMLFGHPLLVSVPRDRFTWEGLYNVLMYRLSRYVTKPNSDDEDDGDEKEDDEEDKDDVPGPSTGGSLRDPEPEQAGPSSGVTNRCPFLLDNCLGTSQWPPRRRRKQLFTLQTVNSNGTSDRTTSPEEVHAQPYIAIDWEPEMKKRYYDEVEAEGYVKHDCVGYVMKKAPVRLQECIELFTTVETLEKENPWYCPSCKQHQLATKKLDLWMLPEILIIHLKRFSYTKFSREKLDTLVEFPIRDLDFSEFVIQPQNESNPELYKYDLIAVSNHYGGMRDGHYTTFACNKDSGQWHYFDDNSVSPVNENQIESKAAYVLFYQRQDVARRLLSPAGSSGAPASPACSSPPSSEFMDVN
Sequence of UniProt O00507 (O00507 whole entry, the tested form may be a part): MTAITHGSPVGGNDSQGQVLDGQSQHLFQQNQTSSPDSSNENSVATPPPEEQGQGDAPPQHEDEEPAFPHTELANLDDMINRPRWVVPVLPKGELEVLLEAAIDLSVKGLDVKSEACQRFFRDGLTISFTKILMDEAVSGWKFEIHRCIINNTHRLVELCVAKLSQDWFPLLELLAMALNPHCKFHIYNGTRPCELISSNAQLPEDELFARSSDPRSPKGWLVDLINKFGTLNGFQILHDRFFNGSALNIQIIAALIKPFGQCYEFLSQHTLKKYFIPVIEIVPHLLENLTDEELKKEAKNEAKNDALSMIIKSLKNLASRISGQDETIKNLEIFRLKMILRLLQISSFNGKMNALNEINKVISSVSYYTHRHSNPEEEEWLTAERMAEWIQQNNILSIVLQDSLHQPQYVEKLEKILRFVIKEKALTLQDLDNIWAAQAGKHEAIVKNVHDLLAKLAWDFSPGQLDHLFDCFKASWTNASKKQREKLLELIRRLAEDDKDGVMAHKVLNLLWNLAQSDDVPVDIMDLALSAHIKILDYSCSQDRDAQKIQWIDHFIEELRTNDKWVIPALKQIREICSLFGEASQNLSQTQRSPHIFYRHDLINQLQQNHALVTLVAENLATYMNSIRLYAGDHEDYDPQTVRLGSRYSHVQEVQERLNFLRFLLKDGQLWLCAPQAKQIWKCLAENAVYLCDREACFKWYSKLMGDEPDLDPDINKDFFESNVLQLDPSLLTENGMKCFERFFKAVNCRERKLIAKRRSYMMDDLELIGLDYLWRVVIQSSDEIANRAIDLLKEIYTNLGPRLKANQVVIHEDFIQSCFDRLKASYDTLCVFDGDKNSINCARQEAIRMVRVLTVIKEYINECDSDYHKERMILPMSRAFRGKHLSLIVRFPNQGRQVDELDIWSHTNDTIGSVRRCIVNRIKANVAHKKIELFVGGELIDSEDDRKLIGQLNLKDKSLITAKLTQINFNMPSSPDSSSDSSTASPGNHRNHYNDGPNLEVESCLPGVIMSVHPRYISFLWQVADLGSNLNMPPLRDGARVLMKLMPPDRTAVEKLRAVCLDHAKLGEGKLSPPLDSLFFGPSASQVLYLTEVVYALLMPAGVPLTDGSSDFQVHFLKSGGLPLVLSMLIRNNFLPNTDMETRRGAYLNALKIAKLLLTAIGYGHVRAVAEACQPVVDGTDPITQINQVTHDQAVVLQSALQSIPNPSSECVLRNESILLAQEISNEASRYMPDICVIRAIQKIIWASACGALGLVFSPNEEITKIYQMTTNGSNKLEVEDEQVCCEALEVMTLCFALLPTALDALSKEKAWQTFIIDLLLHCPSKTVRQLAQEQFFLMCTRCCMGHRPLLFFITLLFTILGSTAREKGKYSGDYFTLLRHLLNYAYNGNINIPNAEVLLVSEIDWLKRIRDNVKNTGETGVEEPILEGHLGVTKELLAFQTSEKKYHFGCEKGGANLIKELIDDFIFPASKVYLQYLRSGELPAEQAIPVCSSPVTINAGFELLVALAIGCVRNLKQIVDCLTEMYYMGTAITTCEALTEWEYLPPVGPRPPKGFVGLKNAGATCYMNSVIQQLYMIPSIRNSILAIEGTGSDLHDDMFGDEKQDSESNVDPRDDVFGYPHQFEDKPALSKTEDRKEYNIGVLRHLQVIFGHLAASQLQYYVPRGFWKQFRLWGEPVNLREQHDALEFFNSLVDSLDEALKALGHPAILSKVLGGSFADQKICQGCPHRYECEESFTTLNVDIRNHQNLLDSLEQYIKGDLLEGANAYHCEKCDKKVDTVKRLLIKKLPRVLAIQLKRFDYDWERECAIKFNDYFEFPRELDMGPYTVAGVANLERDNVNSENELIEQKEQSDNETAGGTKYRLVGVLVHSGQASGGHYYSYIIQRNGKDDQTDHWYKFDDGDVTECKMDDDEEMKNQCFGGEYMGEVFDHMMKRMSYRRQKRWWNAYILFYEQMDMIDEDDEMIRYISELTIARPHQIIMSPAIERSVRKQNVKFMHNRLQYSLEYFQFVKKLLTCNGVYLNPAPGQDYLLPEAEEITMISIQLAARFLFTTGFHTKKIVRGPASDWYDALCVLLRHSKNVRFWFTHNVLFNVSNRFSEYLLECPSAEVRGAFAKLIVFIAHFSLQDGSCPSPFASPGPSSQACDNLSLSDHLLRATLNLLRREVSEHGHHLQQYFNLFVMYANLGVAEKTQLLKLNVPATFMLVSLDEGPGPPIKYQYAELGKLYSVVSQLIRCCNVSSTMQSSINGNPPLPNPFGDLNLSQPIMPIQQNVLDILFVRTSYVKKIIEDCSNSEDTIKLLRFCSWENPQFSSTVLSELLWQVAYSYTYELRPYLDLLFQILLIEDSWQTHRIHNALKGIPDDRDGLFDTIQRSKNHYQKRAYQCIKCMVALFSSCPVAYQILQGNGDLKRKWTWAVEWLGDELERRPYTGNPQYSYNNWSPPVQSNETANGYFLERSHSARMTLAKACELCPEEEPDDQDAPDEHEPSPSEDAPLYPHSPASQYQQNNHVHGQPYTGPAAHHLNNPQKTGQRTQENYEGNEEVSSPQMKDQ

COc1ccc(C2CCCN2C(=O)CCl)c(OC)c1 (stereo unspecified)
inactive: [1] 0.129 | [2] -0.237 | [3] -0.139 | [4] -0.514 | [5] -0.249 | [6] -0.113 | [7] -0.0199

Cc1ccc(CC(NC(=O)CCl)c2ccccn2)cc1.Cl (stereo unspecified)
inactive: [1] -0.0403 | [2] 0.188 | [3] 0.254 | [4] 0.237 | [5] -0.00516 | [6] -0.0851 | [7] 0.248

O=C(CCl)NC1CCOc2ccccc21 (stereo unspecified)
inactive: [1] -0.574 | [2] -0.702 | [3] -0.795 | [5] -0.687 | [6] -0.865 | [7] -0.774
active: [4] -1.79

CC(NC(=O)CCl)c1cnn(C2CC2)c1 (stereo unspecified)
inactive: [1] -0.607 | [2] -0.127 | [3] -0.192 | [4] -0.779 | [5] -0.0606 | [6] -0.311 | [7] -0.732

C#Cc1cccc(NC(=O)CCl)c1
inactive: [1] 0.0122 | [2] -0.102 | [3] -0.121 | [4] -0.872 | [5] -0.252 | [7] 0.0347
active: [6] -1.01

Cc1nc(CN2CCN(C(=O)CCl)CC2)cs1
inactive: [1] -0.246 | [2] -0.106 | [3] -0.213 | [4] -0.382 | [5] -0.401 | [6] -0.214 | [7] -0.111

CS(=O)(=O)c1ccc(NC(=O)CCl)cc1
inactive: [1] -0.0176 | [2] -0.0206 | [3] -0.139 | [4] -0.443 | [5] -0.192 | [6] -0.87 | [7] 0.0991

O=C(CCl)N1CC2(CCOCC2)C1
inactive: [1] -0.0593 | [2] 0.164 | [3] -0.249 | [4] -0.469 | [5] -0.109 | [6] -0.328 | [7] -0.131

Source: the supplement of paper PMC11732987, “Enantioselective OTUD7B fragment discovery through chemoproteomics screening and high-throughput optimisation” (Communications Chemistry, 2025)
